Screens deposited in PubChem by Broad Institute.
IDE exosite FP: exo-site inhibitors of human insulin-degrading enzyme; purified IDE, FL-6b probe fluorescence polarization; hits give low values; z-score at 20 µM; 17,000 compounds, 6.3% hits;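 active = z-score of -3 or lower, meaning strong loss of probe binding signal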;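 also: His-tagged human IDE residues 42-1019 made in E. coli with 30 nM FL-6b probe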
Target sequence (P14735 42-1019 limits assumed): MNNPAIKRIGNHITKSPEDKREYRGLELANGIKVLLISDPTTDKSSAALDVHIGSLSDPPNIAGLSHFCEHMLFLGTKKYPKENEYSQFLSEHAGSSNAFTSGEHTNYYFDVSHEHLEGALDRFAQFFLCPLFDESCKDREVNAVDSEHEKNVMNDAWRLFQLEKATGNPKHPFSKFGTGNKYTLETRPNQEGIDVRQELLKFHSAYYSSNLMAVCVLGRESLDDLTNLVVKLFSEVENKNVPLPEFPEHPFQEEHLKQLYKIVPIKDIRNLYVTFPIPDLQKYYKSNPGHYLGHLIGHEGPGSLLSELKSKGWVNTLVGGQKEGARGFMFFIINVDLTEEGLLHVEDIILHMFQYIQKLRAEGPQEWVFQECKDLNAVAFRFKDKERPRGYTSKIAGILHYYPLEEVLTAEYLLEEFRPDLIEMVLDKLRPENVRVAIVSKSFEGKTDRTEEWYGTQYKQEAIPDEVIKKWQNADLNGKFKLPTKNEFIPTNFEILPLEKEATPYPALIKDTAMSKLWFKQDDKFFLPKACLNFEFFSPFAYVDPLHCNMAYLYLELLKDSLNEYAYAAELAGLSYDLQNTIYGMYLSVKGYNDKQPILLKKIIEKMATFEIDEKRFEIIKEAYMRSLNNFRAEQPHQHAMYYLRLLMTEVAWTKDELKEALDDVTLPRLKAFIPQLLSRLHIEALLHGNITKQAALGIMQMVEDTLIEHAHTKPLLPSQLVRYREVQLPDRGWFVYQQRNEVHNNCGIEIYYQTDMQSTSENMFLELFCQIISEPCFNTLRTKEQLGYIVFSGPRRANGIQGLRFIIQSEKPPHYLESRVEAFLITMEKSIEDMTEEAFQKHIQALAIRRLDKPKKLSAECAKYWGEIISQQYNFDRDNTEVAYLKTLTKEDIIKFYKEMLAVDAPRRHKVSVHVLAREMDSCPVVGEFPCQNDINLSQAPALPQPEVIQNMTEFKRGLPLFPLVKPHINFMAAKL
Numbers without * were called inactive; ! = not confirmed by another sample. This is one part of a sample in which hits are shown more often than they occur.

SMILES	IDE exosite FP
COCC(=O)N1CCCCN2[C@H](C1)[C@@H](c1ccc(-c3cccc(C)c3)cc1)[C@@H]2CO	-5*
Cc1ccccc1-c1ccc([C@@H]2[C@H](CO)N3CCCCN(C(=O)Nc4ccccc4)C[C@@H]23)cc1	-5*
CN1C(=O)c2cc(NS(C)(=O)=O)ccc2OC[C@@H]2O[C@@H](CC(=O)NCc3ccccc3)CC[C@H]21	-0.3
O=C(c1ccc(F)cc1)N1CC(=O)N2[C@H](CO)[C@@H](c3ccc(/C=C/c4ccccc4)cc3)[C@H]2C1	2
O=S(=O)(c1ccccc1F)N1CCCCN2[C@H](CO)[C@@H](c3ccc(-c4cccnc4)cc3)[C@@H]2C1	-7.7*
CCCC#Cc1ccc([C@H]2[C@H](CO)N3C(=O)CN(S(=O)(=O)Cc4ccccc4)C[C@@H]23)cc1	5.9
Cc1ccccc1-c1ccc([C@H]2[C@@H](CO)N3C(=O)CN(C(=O)c4cccnc4)C[C@H]23)cc1	-17*
Cc1ccccc1-c1ccc([C@H]2[C@H]3CN(S(=O)(=O)Cc4ccccc4)CCCCN3[C@H]2CO)cc1	1.7
C[C@@H]1CN([C@@H](C)CO)C(=O)CCCn2cc(nn2)CO[C@@H]1CN(C)C(=O)Nc1ccc2c(c1)OCO2	-0.98
CCCNC(=O)N1CC(=O)N2[C@H](CO)[C@H](c3ccc(-c4ccncc4)cc3)[C@@H]2C1	0.13
O=C(c1ccccc1F)N1C[C@H]2[C@@H](c3ccccc31)[C@H](CO)N2C(=O)Nc1ccccc1	-0.12
CC(C)N(C[C@@H]1N[C@H](CO)[C@@H]1c1ccc(C2=CCCC2)cc1)C(=O)C1CC1	3.5
CCCC(=O)N1CCC2(CC1)CN(Cc1ccc(Cl)cc1)[C@@H](CO)c1[nH]c3cc(OC)ccc3c12	-1.7
CC(=O)N1CCCCN2[C@H](CO)[C@H](c3ccc(-c4ccncc4)cc3)[C@@H]2C1	1.2
CCC(=O)N1CCCCN2[C@H](C1)[C@H](c1ccc(/C=C/c3ccccc3)cc1)[C@@H]2CO	-10*
O=C(c1cccc(F)c1)N1CC(=O)N2[C@H](C1)[C@@H](c1ccc(-c3ccccc3F)cc1)[C@@H]2CO	-3.9*
N#C[C@H]1[C@@H](c2ccccc2C2=CCCCC2)[C@H](CO)N1C(=O)c1cccc(F)c1	1.2
Cc1cccc(S(=O)(=O)N2CCCCN3[C@H](CO)[C@H](c4ccc(C#C[C@@H](C)O)cc4)[C@H]3C2)c1	0.36
CS(=O)(=O)N1[C@H](CO)[C@@H](c2ccc(-c3ccccc3F)cc2)[C@@H]1C#N	-3.1*
O=C(C1CCOCC1)N1C[C@@H]2N[C@H](C1)C2c1ccc(-c2ccncc2)cc1 (some centres not stated)	2.1
CN(C)CC(=O)N[C@H]1C=C[C@H](CC(=O)NCc2ccc(Cl)cc2)O[C@@H]1CO	3.4
COc1ccc([C@@H]2C/C=C\C[C@H](c3ccc(F)cc3)NC(=O)CCC(=O)N2)c(OC)c1	0.58
CCCC#Cc1ccc([C@H]2[C@H]3CN(S(=O)(=O)CC)CCCCN3[C@H]2CO)cc1	2.3
OC[C@H]1[C@@H](c2ccc(C#Cc3ccccc3)cc2)[C@@H]2CN(Cc3cncnc3)CCCCN12	-16*
C/C=C/c1ccc(C2[C@H]3CNC[C@@H]2N3Cc2cc(OC)cc(OC)c2)cc1 (some centres not stated)	2.2
SMILES	IDE exosite FP
N#C[C@H]1[C@H](c2ccccc2)[C@H](CO)N1C(=O)c1ccccc1F	-1.3
N#Cc1cccc(-c2ccc(C3[C@@H]4CN(C(=O)Nc5ccccc5)C[C@H]3N4)cc2)c1 (some centres not stated)	3.5
CC(C)NC(=O)N1[C@H](CO)[C@H](c2ccccc2)C12CN(C(=O)c1ccccn1)C2	-1
COc1ccccc1-c1ccc([C@H]2[C@@H](CO)N[C@@H]2CNC(=O)C2CC2)cc1	-4.2*
Cc1cccc(-c2ccc(C3[C@@H]4CN(C(=O)C5CCCCC5)C[C@H]3N4)cc2)c1 (some centres not stated)	-5.4*!
O=C1CN(S(=O)(=O)c2ccccc2)C[C@H]2[C@@H](c3ccc(C4=CCCC4)cc3)[C@H](CO)N12	3.3
COc1cccc(C#Cc2ccc([C@H]3[C@@H](CO)N4C(=O)CN(C(=O)c5ccncc5)C[C@H]34)cc2)c1	-8.4*
C[C@@H]1CN([C@@H](C)CO)C(=O)c2cc(NC(=O)Nc3ccccc3)ccc2O[C@@H](C)CCCCO[C@H]1CN(C)C(=O)Nc1ccccc1	1.2
O=C1CN(S(=O)(=O)Cc2ccccc2)C[C@H]2[C@H](c3ccc(C#Cc4ccccc4)cc3)[C@H](CO)N12	-1.5
O=C(CC1CC1)N1CC(=O)N2[C@@H](CO)[C@H](c3ccc(C#Cc4ccc(F)cc4)cc3)[C@@H]2C1	-0.63
O=C(NC1CCCC1)[C@@H]1[C@@H](CO)[C@@H]2Cn3c(cccc3=O)[C@H]1N2C(=O)CC1CC1	-0.054
COc1ccc(-c2ccc(C3[C@@H]4CN(C(=O)c5ccc(F)cc5)C[C@H]3N4)cc2)cc1 (some centres not stated)	1.2
O=C(C[C@H]1C=C[C@@H](NC(=O)c2ccc3c(c2)OCO3)[C@H](CO)O1)NC1Cc2ccccc2C1	0.084
C[C@H](NC(=O)C[C@@H]1CC[C@@H]2[C@H](COC[C@H](O)CN2Cc2ccc(C(F)(F)F)cc2)O1)c1ccccc1	1.2
O=C(c1cccc(F)c1)N1CC(=O)N2[C@H](C1)[C@H](c1ccc(-c3cccnc3)cc1)[C@@H]2CO	2.2
O=C(c1cnccn1)N1CC(=O)N2[C@@H](CO)[C@H](c3ccc(C#CCc4ccccc4)cc3)[C@@H]2C1	0.7
CN(C)CC#Cc1ccc([C@H]2[C@@H](CO)N3C(=O)CN(C(=O)Cc4cccnc4)C[C@H]23)cc1	3.2
COc1ccccc1-c1ccc([C@@H]2[C@@H](CO)N3CCCCN(C(=O)c4cccnc4)C[C@@H]23)cc1	-1.8
C[C@@H]1CC(=O)NCC/C=C\C[C@@H](c2ccc3c(c2)OCO3)NC1=O	-0.88
OC[C@@H]1[C@H](c2ccc(C3=CCCCC3)cc2)[C@@H]2CN(CCC(F)(F)F)CCCCN12	2
COCC(=O)N1CCCCN2[C@H](CO)[C@@H](c3ccc(C#Cc4cccnc4)cc3)[C@@H]2C1	0.082
COc1cccc(S(=O)(=O)N2[C@@H]3CNC[C@H]2C3c2ccc(/C=C/c3ccccc3)cc2)c1 (some centres not stated)	0.22
Cc1ccccc1-c1ccc(C2[C@@H]3CN(Cc4cncnc4)C[C@H]2N3)cc1 (some centres not stated)	-2.6
CCCNC(=O)N1CC2(CCN(C(=O)c3cccc(F)c3)CC2)c2c([nH]c3cc(OC)ccc23)[C@@H]1CO	0.76
CCC(=O)N1CC(=O)N2[C@H](CO)[C@@H](c3ccc(C#CCC(C)C)cc3)[C@@H]2C1	-0.095
COc1ccccc1NC(=O)N1CCCCN2[C@H](CO)[C@H](c3ccc(-c4cccc(C#N)c4)cc3)[C@@H]2C1	-0.12
